# Measurements taken from PubChem BioAssay (EPA / NIEHS).
# Activity calls are given as the source filed them. How the source made its calls: active means hit-call score of the fitted dose curve at least 0.9, where 1 is the maximum; inactive means score below 0.9.
# Experiments:
# [1] = ATG_CRE_CIS: Attagene CIS-FACTORIAL HepG2 Assay for human cAMP Responsive Element (CRE) binding protein 3 (AID 2282926); settings: HepG2 CRE cis-reporter, Attagene multiplexed mRNA; actives raise or lower the signal
# In short: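 HepG2 cells transiently transfected with a multiplexed reporter library (CRE-driven unit among them) were dosed for 24 h. Reporter mRNA was quantified by RT-PCR, fluorescent labelling, HpaI digestion and capillary electrophoresis, with bidirectional fitting against DMSO baseline.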
# [2] = ATG_DR4_LXR_CIS: Attagene CIS-FACTORIAL HepG2 Assay for human Liver X Receptor (LXR), DR4 submotif (AID 2282929); settings: HepG2 Attagene DR4 cis-reporter, mRNA transcription; actives raise or lower the signal
# In short: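 Cells were transfected with multiple reporter transcription units, exposed to chemicals for 24 hours, then lysed for RNA. Reporter mRNA induction was measured by RT-PCR with capillary electrophoresis detection and fitted in both directions relative to DMSO.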
# [3] = ATG_AP_2_CIS: Attagene CIS-FACTORIAL HepG2 Assay for human Activator Protein 2 (AP-2) (AID 2282932); settings: HepG2 AP-2 cis-reporter, Attagene transcription factor profiling; actives raise or lower the signal
# In short: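 HepG2, transient MRTU transfection, cis-regulated reporters; 24 h compound exposure; RNA isolated, RT-PCR, 6-FAM labelling, HpaI digest, CE fluorescence. DMSO = negative control/baseline, bidirectional fit.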
# [4] = ATG_BRE_CIS: Attagene CIS-FACTORIAL HepG2 Assay for human Bone Morphogenetic Protein (BMP) Response Element (BRE) (AID 2282933); settings: HepG2 BMP response element reporter, Attagene transcription factor profiling; actives raise or lower the signal
# In short: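 Transient MRTU transfection of human HepG2 liver cells; 24 h compound treatment; total RNA isolated, reverse-transcribed, PCR-amplified, 6-FAM labelled, HpaI-cut, capillary electrophoresis. DMSO = negative control/baseline, bidirectional fit.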
# [5] = target: Transcription factor E2F1 (Homo sapiens) (UniProt Q01094); assay: ATG_E2F_CIS: Attagene CIS-FACTORIAL HepG2 Assay for human E2F Transcription Factor 1 (AID 2282935); settings: HepG2 Attagene cis-reporter, E2F reporter RNA transcripts; actives raise or lower the signal
# In short: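 Cis-element reporter mRNA induction in transiently transfected HepG2, 24 h exposure. Activity fitted in both directions relative to DMSO negative control.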
# [6] = ATG_E_Box_CIS: Attagene CIS-FACTORIAL HepG2 Assay for human Enhancer Box (E-box) (AID 2282936); settings: HepG2 E-box cis-reporter transcription, actives raise or lower the signal
# In short: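 Cells: HepG2 (human liver), transient MRTU transfection. Exposure 24 h. RNA → oligo(dT) RT → PCR → 6-FAM label → HpaI → CE. Activity fitted both directions relative to DMSO.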
# [7] = ATG_M_19_CIS: Attagene CIS-FACTORIAL HepG2 Assay for M19 Transcription Factor (Internal Marker) (AID 2282939); settings: HepG2 Attagene CIS-FACTORIAL M19 internal marker reporter; actives raise or lower the signal
# In short: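 Transfect HepG2 with MRTU reporter library → dose chemical, 24 h → isolate total RNA, reverse-transcribe with oligo(dT) → PCR, 6-FAM label, HpaI cut (2 h, 37 C) → capillary electrophoresis. Bidirectional fit vs DMSO.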
# [8] = ATG_Ets_CIS: Attagene CIS-FACTORIAL HepG2 Assay for human Erythroblast Transformation Specific (ETS) (AID 2282941); settings: HepG2 ETS cis-reporter transcription, actives raise or lower the signal
# In short: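 Human HepG2 hepatoma cells were transiently transfected with promoter-driven reporter constructs and treated for 24 hours. Reporter transcripts were quantified by RT-PCR with fluorescent primer extension; bidirectional curve fitting used DMSO as reference.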
# [9] = target: Hepatocyte nuclear factor 3-beta (Homo sapiens) (UniProt Q9Y261); assay: ATG_FoxA2_CIS: Attagene CIS-FACTORIAL HepG2 Assay for human Forkhead box A2 (FOXA2) (AID 2282942); settings: HepG2 cis-reporter transcription factor activity, 24 h; actives raise or lower the signal
# In short: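 Endogenous transcription factor activity was read in HepG2 cells carrying transiently transfected cis-promoter reporter units. After 24 h dosing, reporter mRNA was quantified by RT-PCR and capillary electrophoresis, and values fitted bidirectionally versus DMSO.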
# [10] = ATG_FoxO_CIS: Attagene CIS-FACTORIAL HepG2 Assay for human Forkhead box O (FoxO) (AID 2282943); settings: HepG2 Attagene cis-reporter, FoxO element, mRNA; actives raise or lower the signal
# In short: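 HepG2, transient MRTU transfection (cis element, endogenous TFs). Dose 24 h. TriZol RNA → oligo(dT) RT → PCR → 6-FAM primer extension → HpaI cut → CE. Gain/loss vs DMSO.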
# [11] = ATG_GATA_CIS: Attagene CIS-FACTORIAL HepG2 Assay for human GATA Binding Protein (AID 2282944); settings: HepG2 GATA cis-element reporter, Attagene multiplex mRNA; actives raise or lower the signal
# In short: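 Transient MRTU transfection, HepG2, 24 h compound exposure. Total RNA → oligo(dT) RT → PCR → 6-FAM primer extension → HpaI cut → CE. Bidirectional fit vs DMSO.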
# [12] = ATG_M_32_CIS: Attagene CIS-FACTORIAL HepG2 Assay for M32 Transcription Factor (Internal Marker) (AID 2282949); settings: HepG2 Attagene cis-factorial M32 reporter, mRNA; actives raise or lower the signal;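 further: background control marker of the multiplexed CIS panel rather than a real target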
# In short: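 Fluorescent capillary electrophoresis peaks of HpaI-digested, FAM-labelled RT-PCR reporter products give the signal. Source: transiently transfected human liver HepG2 cells, 24 h after chemical dosing; bidirectional fitting against DMSO.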
# [13] = ATG_PXRE_CIS: Attagene CIS-FACTORIAL HepG2 Assay for human Pregnane X Receptor Element (PXRE) (AID 2282957); settings: HepG2 Attagene CIS-FACTORIAL PXRE reporter, mRNA; actives raise or lower the signal
# In short: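 HepG2 cells transiently transfected with cis-regulated multiple reporter transcription units; endogenous factor activity measured as reporter mRNA 24 h after dosing. RT-PCR, fluorescent primer extension, HpaI digestion, capillary electrophoresis; bidirectional fit versus DMSO baseline.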
# [14] = ATG_Sox_CIS: Attagene CIS-FACTORIAL HepG2 Assay for human SRY-box transcription factor (SOX) (AID 2282960); settings: HepG2 Attagene cis-factorial SOX reporter, mRNA; actives raise or lower the signal
# In short: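 Transient MRTU transfection of HepG2; 24 h compound incubation; TriZol RNA, oligo(dT) RT, PCR, 6-FAM primer extension, HpaI cut, CE. Bidirectional fit, DMSO = baseline.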
# [15] = target: Transcription factor Sp1 (Homo sapiens) (UniProt P08047); assay: ATG_Sp1_CIS: Attagene CIS-FACTORIAL HepG2 Assay for human Specificity Protein 1 (Sp1) (AID 2282961); settings: HepG2 Sp1 cis-reporter transcription, actives raise or lower the signal
# In short: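 Endogenous Sp1 activity was gauged in human liver HepG2 cells bearing transfected reporter units under a cis-regulating promoter. After 24 h dosing, reporter mRNA was quantified by RT-PCR with capillary electrophoresis, and activity fitted bidirectionally versus DMSO.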
# [16] = ATG_SREBP_CIS: Attagene CIS-FACTORIAL HepG2 Assay for human Sterol Regulatory Element Binding (SREBP) (AID 2282962); settings: HepG2 Attagene cis-factorial SREBP reporter, mRNA; actives raise or lower the signal
# In short: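 mRNA induction of transfected cis-promoter reporters in HepG2 cells, 24 h post-dose. Detection: RT-PCR with 6-FAM-labelled products, HpaI digest, capillary electrophoresis. DMSO served as negative control and baseline.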
# [17] = target: Signal transducer and activator of transcription 3 (Homo sapiens) (UniProt P40763); assay: ATG_STAT3_CIS: Attagene CIS-FACTORIAL HepG2 Assay for human Signal Transducer and Activator of Transcription 3 (STAT3) (AID 2282963); settings: HepG2, Attagene cis-factorial STAT3 reporter transcription; actives raise or lower the signal
# In short: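 Endogenous STAT3-responsive cis-element activity was read in transiently transfected HepG2 cells after 24 h treatment. Reporter transcripts were quantified via RT-PCR and capillary electrophoresis, with DMSO as negative control and bidirectional curve fitting.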
# [18] = ATG_TA_CIS: Attagene CIS-FACTORIAL HepG2 Assay for human TA Basal Promoter (AID 2282964); settings: HepG2 Attagene CIS-factorial TA basal promoter reporter; actives raise or lower the signal
# In short: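 Read-out: fluorescent reporter-transcript fragments resolved by capillary electrophoresis after RT-PCR and HpaI digestion. Source: HepG2 cells carrying transiently transfected multi-reporter cis constructs, treated 24 h. Endpoint fitted bidirectionally relative to DMSO.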
# [19] = ATG_TCF_b_cat_CIS: Attagene CIS-FACTORIAL HepG2 Assay for human T-Cell-Factor with beta-catenin (TCF/b-cat) (AID 2282965); settings: HepG2 TCF/beta-catenin cis-reporter transcription, actives raise or lower the signal
# In short: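 Endogenous transcription factor activity is captured through cis-promoter reporter constructs transiently introduced into human HepG2 liver cells. Induced reporter mRNA is measured after 24 h and fitted bidirectionally relative to DMSO.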
# [20] = ATG_TGFb_CIS: Attagene CIS-FACTORIAL HepG2 Assay for human Transforming Growth Factor (TGF) (AID 2282967); settings: HepG2 Attagene CIS TGFb reporter, mRNA transcription; actives raise or lower the signal
# In short: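 Transient MRTU transfection of HepG2 (FuGene 6). Dose 24 h. TriZol RNA, oligo(dT) RT, PCR, 6-FAM primer extension, HpaI cut, CE. Bidirectional fit, DMSO = baseline.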
# Transcription factor Sp1 (Homo sapiens), sequence (P08047 whole entry, looked up): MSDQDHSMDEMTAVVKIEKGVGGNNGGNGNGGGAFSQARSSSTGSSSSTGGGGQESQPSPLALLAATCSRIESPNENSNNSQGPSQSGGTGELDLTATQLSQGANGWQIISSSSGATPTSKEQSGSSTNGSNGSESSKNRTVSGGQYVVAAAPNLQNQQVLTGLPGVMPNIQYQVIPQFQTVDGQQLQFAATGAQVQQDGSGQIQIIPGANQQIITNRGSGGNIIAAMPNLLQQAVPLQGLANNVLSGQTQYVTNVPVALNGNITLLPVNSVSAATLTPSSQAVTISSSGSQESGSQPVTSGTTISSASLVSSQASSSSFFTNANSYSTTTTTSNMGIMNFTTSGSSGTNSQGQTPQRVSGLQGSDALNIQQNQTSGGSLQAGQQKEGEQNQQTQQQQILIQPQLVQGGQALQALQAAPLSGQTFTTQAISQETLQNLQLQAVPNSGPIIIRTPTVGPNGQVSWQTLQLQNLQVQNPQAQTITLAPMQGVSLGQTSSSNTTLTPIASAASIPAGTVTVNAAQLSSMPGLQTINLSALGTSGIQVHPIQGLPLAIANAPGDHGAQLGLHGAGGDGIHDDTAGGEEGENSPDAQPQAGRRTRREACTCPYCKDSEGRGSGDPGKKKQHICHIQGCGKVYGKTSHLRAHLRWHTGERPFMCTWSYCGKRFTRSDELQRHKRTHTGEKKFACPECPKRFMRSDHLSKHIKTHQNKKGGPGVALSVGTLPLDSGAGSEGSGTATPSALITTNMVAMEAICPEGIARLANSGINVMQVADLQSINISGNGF
# Hepatocyte nuclear factor 3-beta (Homo sapiens), sequence (Q9Y261 whole entry, looked up): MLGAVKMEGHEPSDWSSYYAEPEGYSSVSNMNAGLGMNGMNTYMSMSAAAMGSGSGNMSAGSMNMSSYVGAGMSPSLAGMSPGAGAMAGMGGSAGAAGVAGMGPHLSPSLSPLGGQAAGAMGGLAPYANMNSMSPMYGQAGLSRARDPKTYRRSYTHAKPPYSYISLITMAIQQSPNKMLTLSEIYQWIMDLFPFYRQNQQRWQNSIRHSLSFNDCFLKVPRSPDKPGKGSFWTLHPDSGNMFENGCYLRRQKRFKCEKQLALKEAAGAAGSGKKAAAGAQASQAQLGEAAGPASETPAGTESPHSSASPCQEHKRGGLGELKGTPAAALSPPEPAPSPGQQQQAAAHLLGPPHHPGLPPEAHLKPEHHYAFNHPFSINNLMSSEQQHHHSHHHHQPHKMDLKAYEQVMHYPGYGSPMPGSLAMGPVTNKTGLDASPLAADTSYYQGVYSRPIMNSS
# Transcription factor E2F1 (Homo sapiens), sequence (Q01094 whole entry, looked up): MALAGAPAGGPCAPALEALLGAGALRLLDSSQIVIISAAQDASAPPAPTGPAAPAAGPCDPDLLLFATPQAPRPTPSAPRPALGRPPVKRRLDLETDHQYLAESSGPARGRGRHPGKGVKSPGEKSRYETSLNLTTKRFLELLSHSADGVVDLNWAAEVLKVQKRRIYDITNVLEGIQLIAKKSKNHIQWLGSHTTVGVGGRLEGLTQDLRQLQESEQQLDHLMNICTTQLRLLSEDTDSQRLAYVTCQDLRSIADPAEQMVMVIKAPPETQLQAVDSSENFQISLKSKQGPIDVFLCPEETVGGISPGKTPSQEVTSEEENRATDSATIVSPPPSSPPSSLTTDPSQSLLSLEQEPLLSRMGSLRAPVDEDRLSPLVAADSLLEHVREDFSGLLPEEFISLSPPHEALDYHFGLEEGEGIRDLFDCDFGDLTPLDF
# Signal transducer and activator of transcription 3 (Homo sapiens), sequence (P40763 whole entry, looked up): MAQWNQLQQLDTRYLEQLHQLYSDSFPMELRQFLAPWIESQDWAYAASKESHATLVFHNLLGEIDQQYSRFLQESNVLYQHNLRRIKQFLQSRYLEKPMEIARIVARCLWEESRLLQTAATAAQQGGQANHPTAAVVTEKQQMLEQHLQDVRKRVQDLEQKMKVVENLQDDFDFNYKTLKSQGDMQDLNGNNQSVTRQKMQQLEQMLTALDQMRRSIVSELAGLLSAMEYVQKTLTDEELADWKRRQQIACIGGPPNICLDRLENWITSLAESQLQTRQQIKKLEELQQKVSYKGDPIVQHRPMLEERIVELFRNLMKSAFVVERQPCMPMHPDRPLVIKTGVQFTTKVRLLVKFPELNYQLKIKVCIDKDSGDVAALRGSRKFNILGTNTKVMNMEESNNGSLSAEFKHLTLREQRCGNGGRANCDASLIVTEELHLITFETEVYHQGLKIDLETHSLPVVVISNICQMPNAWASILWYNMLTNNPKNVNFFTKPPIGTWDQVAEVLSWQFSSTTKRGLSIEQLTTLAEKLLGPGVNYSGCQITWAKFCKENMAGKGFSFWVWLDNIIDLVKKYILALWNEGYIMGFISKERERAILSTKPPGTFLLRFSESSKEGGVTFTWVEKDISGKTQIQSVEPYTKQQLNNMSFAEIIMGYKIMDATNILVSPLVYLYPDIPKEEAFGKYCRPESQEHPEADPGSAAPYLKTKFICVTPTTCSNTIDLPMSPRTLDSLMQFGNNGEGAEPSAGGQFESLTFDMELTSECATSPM
smiles,measurement,setting,value
O=c1c2ccccc2c(=O)c2c1cc(Cl)c1[nH]c3c([nH]c12)c(Cl)cc1c(=O)c2ccccc2c(=O)c13,outcome,[1],inactive
same,outcome,[2],inactive
same,outcome,[3],inactive
same,AC50,[4],26.1 µM (active)
same,outcome,[5],inactive
same,outcome,[6],inactive
same,outcome,[7],inactive
same,outcome,[8],inactive
same,outcome,[9],inactive
same,outcome,[10],inactive
same,outcome,[11],inactive
same,outcome,[12],inactive
same,AC50,[13],11.2 µM (active)
same,outcome,[14],inactive
same,outcome,[15],inactive
same,outcome,[16],inactive
same,outcome,[17],inactive
same,outcome,[18],inactive
same,outcome,[19],inactive
same,outcome,[20],inactive
CCN(CC)C(=S)S,outcome,[1],inactive
same,outcome,[2],inactive
same,outcome,[3],inactive
same,outcome,[4],inactive
same,outcome,[5],inactive
same,outcome,[6],inactive
same,outcome,[7],inactive
same,outcome,[8],inactive
same,outcome,[9],inactive
same,outcome,[10],inactive
same,outcome,[11],inactive
same,outcome,[12],inactive
same,AC50,[13],22.7 µM (active)
same,outcome,[14],inactive
same,outcome,[15],inactive
same,outcome,[16],inactive
same,outcome,[17],inactive
same,outcome,[18],inactive
same,outcome,[19],inactive
same,outcome,[20],inactive
O=C(NC(=O)c1c(F)cccc1F)Nc1ccc(Oc2ccc(C(F)(F)F)cc2Cl)cc1F,outcome,[1],inactive
same,outcome,[2],inactive
same,outcome,[3],inactive
same,outcome,[4],inactive
same,outcome,[5],inactive
same,outcome,[6],inactive
same,outcome,[7],inactive
same,outcome,[8],inactive
same,outcome,[9],inactive
same,outcome,[10],inactive
same,outcome,[11],inactive
same,outcome,[12],inactive
same,AC50,[13],3.15 µM (active)
same,outcome,[14],inactive
same,outcome,[15],inactive
same,outcome,[16],inactive
same,outcome,[17],inactive
same,outcome,[18],inactive
same,outcome,[19],inactive
same,outcome,[20],inactive
CC(C)C#N,outcome,[1],inactive
same,outcome,[2],inactive
same,outcome,[3],inactive
same,outcome,[4],inactive
same,outcome,[5],inactive
same,outcome,[6],inactive
same,outcome,[7],inactive
same,outcome,[8],inactive
same,outcome,[9],inactive
same,outcome,[10],inactive
same,outcome,[11],inactive
same,outcome,[12],inactive
same,AC50,[13],27.6 µM (active)
same,outcome,[14],inactive
same,outcome,[15],inactive
same,outcome,[16],inactive
same,outcome,[17],inactive
same,outcome,[18],inactive
same,outcome,[19],inactive
same,outcome,[20],inactive
CN1C(=O)CCS(=O)(=O)C1c1ccc(Cl)cc1 (stereo not given),outcome,[1],inactive
same,outcome,[2],inactive
same,outcome,[3],inactive
same,outcome,[4],inactive
same,outcome,[5],inactive
same,outcome,[6],inactive
same,outcome,[7],inactive
same,outcome,[8],inactive
same,outcome,[9],inactive
same,outcome,[10],inactive
same,outcome,[11],inactive
same,outcome,[12],inactive
same,outcome,[13],inactive
same,outcome,[14],inactive
same,outcome,[15],inactive
same,outcome,[16],inactive
same,outcome,[17],inactive
same,outcome,[18],inactive
same,outcome,[19],inactive
same,outcome,[20],inactive
CCOP(O)OCC,outcome,[1],inactive
same,outcome,[2],inactive
same,outcome,[3],inactive
same,outcome,[4],inactive
same,outcome,[5],inactive
same,outcome,[6],inactive
same,outcome,[7],inactive
same,outcome,[8],inactive
same,outcome,[9],inactive
same,outcome,[10],inactive
same,outcome,[11],inactive
same,outcome,[12],inactive
same,AC50,[13],30.1 µM (active)
same,outcome,[14],inactive
same,outcome,[15],inactive
same,outcome,[16],inactive
same,outcome,[17],inactive
same,outcome,[18],inactive
same,outcome,[19],inactive
same,outcome,[20],inactive
O=C(CCN1CC1)OCC(CO)(COC(=O)CCN1CC1)COC(=O)CCN1CC1,outcome,[1],inactive
same,outcome,[2],inactive
same,outcome,[3],inactive
same,outcome,[4],inactive
same,outcome,[5],inactive
same,outcome,[6],inactive
same,outcome,[7],inactive
same,outcome,[8],inactive
same,outcome,[9],inactive
same,outcome,[10],inactive
same,outcome,[11],inactive
same,outcome,[12],inactive
same,outcome,[13],inactive
same,outcome,[14],inactive
same,outcome,[15],inactive
same,outcome,[16],inactive
same,outcome,[17],inactive
same,outcome,[18],inactive
same,outcome,[19],inactive
same,outcome,[20],inactive
